About 2,000 (36%) of roughly 5,500 compounds were called active. About 18% were inconclusive and are not listed. Rule as the data show it: active = normalized growth mostly below about 0.91 (no sharp cut-off); inconclusive = no clear call, values can overlap the other calls; inactive = mostly above about 0.92. This is one part of the list.
Test: chemical genetic growth profiling, strain panel (AID 1159580);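 also: tested at 20 µM; growth read once vehicle control cultures reached saturation at 30 °C; 1 = growth at the plate median or of vehicle wells; lower values mean less growth of the strain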
Conditions: growth OD

Measured: normalized growth

N#Cc1c(Cl)c(Cl)c(Cl)c(C#N)c1Cl
inactive: S. cerevisiae deletion strains, locus YJR075W, strain HOC1, hits give low values 0.999 | S. cerevisiae deletion strains, locus YKL009W, strain mrt4, hits give low values 0.976 | S. cerevisiae deletion strains, locus YKL068W, hits give low values 0.989 | S. cerevisiae deletion strains, locus YKL085W, strain MDH1 (second series), hits give low values 0.989 | S. cerevisiae deletion strains, locus YKL085W, strain MDH1, hits give low values 0.989 | S. cerevisiae deletion strains, locus YKL190W, strain CNB1, hits give low values 1.01 | S. cerevisiae deletion strains, locus YKR001C, strain vps1, hits give low values 0.983 | S. cerevisiae deletion strains, locus YLR039C, strain RIC1, hits give low values 1 | S. cerevisiae deletion strains, locus YLR058C, strain SHM2, hits give low values 0.994 | S. cerevisiae deletion strains, locus YLR102C, strain apc9, hits give low values 0.981 | S. cerevisiae deletion strains, locus YLR262C, strain YPT6, hits give low values 1.02 | S. cerevisiae deletion strains, locus YLR268W, strain sec22, hits give low values 0.998 | S. cerevisiae deletion strains, locus YLR330W, strain CHS5, hits give low values 0.996 | S. cerevisiae deletion strains, locus YLR342W, strain FKS1 (second series), hits give low values 0.993 | S. cerevisiae deletion strains, locus YLR371W, strain rom2, hits give low values 0.975 | S. cerevisiae deletion strains, locus YLR418C, strain cdc73, hits give low values 0.995 | S. cerevisiae deletion strains, locus YML016C, strain PPZ1, hits give low values 0.998 | S. cerevisiae deletion strains, locus YML032C, strain rad52, hits give low values 0.968 | S. cerevisiae deletion strains, locus YML124C, strain tub3, hits give low values 0.984 | S. cerevisiae deletion strains, locus YMR078C, strain ctf18, hits give low values 0.969 | S. cerevisiae deletion strains, locus YMR223W, strain ubp8, hits give low values 0.975 | S. cerevisiae deletion strains, locus YMR263W, strain SAP30, hits give low values 1 | S. cerevisiae deletion strains, locus YMR307W, strain GAS1, hits give low values 0.902 | S. cerevisiae deletion strains, locus YNL067W, strain RPL9B, hits give low values 1 | S. cerevisiae deletion strains, locus YNL128W, strain TEP1, hits give low values 0.997 | S. cerevisiae deletion strains, locus YNL153C, strain GIM3, hits give low values 1.01 | S. cerevisiae deletion strains, locus YNL233W, strain BNI4, hits give low values 1 | S. cerevisiae deletion strains, locus YNL250W, strain rad50, hits give low values 0.98 | S. cerevisiae deletion strains, locus YNL271C, strain bni1, hits give low values 0.974 | S. cerevisiae deletion strains, locus YNL298W, strain CLA4, hits give low values 0.971 | S. cerevisiae deletion strains, locus YNL307C, strain MCK1, hits give low values 0.981 | S. cerevisiae deletion strains, locus YNL322C, strain KRE1, hits give low values 0.997 | S. cerevisiae deletion strains, locus YNR052C, strain pop2, hits give low values 0.978 | S. cerevisiae deletion strains, locus YOL006C, strain TOP1, hits give low values 1.01 | S. cerevisiae deletion strains, locus YOL012C, strain htz1 1.56 | S. cerevisiae deletion strains, locus YOL147C, strain pex11, hits give low values 0.989 | S. cerevisiae deletion strains, locus YOR061W, strain CKA2, hits give low values 1.01 | S. cerevisiae deletion strains, locus YOR069W, strain VPS5, hits give low values 0.999 | S. cerevisiae deletion strains, locus YOR136W, strain idh2, hits give low values 0.977 | S. cerevisiae deletion strains, locus YOR144C, strain elg1, hits give low values 0.981 | S. cerevisiae deletion strains, locus YOR184W, strain ser1, hits give low values 0.965 | S. cerevisiae deletion strains, locus YOR316C, strain cot1, hits give low values 0.984 | S. cerevisiae deletion strains, locus YPL055C, strain LGE1, hits give low values 1.01 | S. cerevisiae deletion strains, locus YPL241C, strain CIN2, hits give low values 1 | S. cerevisiae deletion strains, locus YPR119W, strain clb2, hits give low values 0.985 | S. cerevisiae deletion strains, locus YPR141C, strain kar3, hits give low values 0.978 | S. cerevisiae deletion strains, locus YPR163C, strain tif3, hits give low values 0.98 | S. cerevisiae deletion strains, locus YPR167C, strain met16, hits give low values 0.989 | S. cerevisiae deletion strains, strain wtn01, hits give low values 0.99 | S. cerevisiae strains, strain wild type, hits give low values 0.997
active: S. cerevisiae deletion strains, locus YKL160W, strain elf1, hits give low values 0.0734 | S. cerevisiae deletion strains, locus YKR026C, strain gcn3, hits give low values 0.0728 | S. cerevisiae deletion strains, locus YKR091W, strain srl3, hits give low values 0.0738 | S. cerevisiae deletion strains, locus YLL001W, strain dnm1, hits give low values 0.0739 | S. cerevisiae deletion strains, locus YLL026W, hits give low values 0.068 | S. cerevisiae deletion strains, locus YLL041C, strain sdh2, hits give low values 0.0683 | S. cerevisiae deletion strains, locus YLR027C, strain aat2, hits give low values 0.072 | S. cerevisiae deletion strains, locus YLR113W, strain HOG1, hits give low values 0.153 | S. cerevisiae deletion strains, locus YLR221C, strain rsa3, hits give low values 0.0754 | S. cerevisiae deletion strains, locus YLR258W, strain gsy2, hits give low values 0.0732 | S. cerevisiae deletion strains, locus YLR262C, strain YPT6 (second series), hits give low values 0.0948 | S. cerevisiae deletion strains, locus YLR320W, strain mms22, hits give low values 0.0991 | S. cerevisiae deletion strains, locus YLR342W, strain FKS1, hits give low values 0.0799 | S. cerevisiae deletion strains, locus YLR357W, strain rsc2, hits give low values 0.146 | S. cerevisiae deletion strains, locus YLR370C, strain arc18, hits give low values 0.0758 | S. cerevisiae deletion strains, locus YLR384C, strain iki3, hits give low values 0.0759 | S. cerevisiae deletion strains, locus YML120C, strain ndi1, hits give low values 0.0696 | S. cerevisiae deletion strains, locus YMR058W, strain fet3, hits give low values 0.074 | S. cerevisiae deletion strains, locus YMR125W, strain sto1, hits give low values 0.0959 | S. cerevisiae deletion strains, locus YMR129W, hits give low values 0.0707 | S. cerevisiae deletion strains, locus YMR205C, strain PFK2, hits give low values 0.111 | S. cerevisiae deletion strains, locus YMR231W, strain pep5, hits give low values 0.0788 | S. cerevisiae deletion strains, locus YNL071W, strain lat1, hits give low values 0.0711 | S. cerevisiae deletion strains, locus YNL183C, strain NPR1, hits give low values -0.00756 | S. cerevisiae deletion strains, locus YNL209W, strain ssb2, hits give low values 0.0719 | S. cerevisiae deletion strains, locus YNL248C, strain rpa49, hits give low values 0.0922 | S. cerevisiae deletion strains, locus YNL322C, strain KRE1 (second series), hits give low values 0.0768 | S. cerevisiae deletion strains, locus YNR049C, strain mso1, hits give low values 0.0681 | S. cerevisiae deletion strains, locus YOR001W, strain rrp6, hits give low values 0.0917 | S. cerevisiae deletion strains, locus YOR070C, strain gyp1, hits give low values 0.0717 | S. cerevisiae deletion strains, locus YOR080W, strain dia2, hits give low values 0.0799 | S. cerevisiae deletion strains, locus YOR083W, strain WHI5, hits give low values 0.0798 | S. cerevisiae deletion strains, locus YOR106W, strain vam3, hits give low values 0.0853 | S. cerevisiae deletion strains, locus YOR231W, strain MKK1, hits give low values 0.13 | S. cerevisiae deletion strains, locus YOR265W, strain rbl2, hits give low values 0.0688 | S. cerevisiae deletion strains, locus YOR270C, strain vph1, hits give low values 0.122 | S. cerevisiae deletion strains, locus YOR290C, strain snf2, hits give low values 0.0764 | S. cerevisiae deletion strains, locus YPL051W, strain arl3, hits give low values 0.0808 | S. cerevisiae deletion strains, locus YPL078C, strain atp4, hits give low values 0.081 | S. cerevisiae deletion strains, locus YPL106C, strain sse1, hits give low values 0.126 | S. cerevisiae deletion strains, locus YPL240C, strain hsp82, hits give low values 0.0722 | S. cerevisiae deletion strains, locus YPL256C, strain CLN2, hits give low values 0.186
